Source: PubChem BioAssay (Tox21)
Several values for one entry are separate records, joined by “and”; a condition that tells them apart may be missing. Identical values can stand only once. Records with an inconclusive call do not appear. Where a call stands in place of a potency, no number is given. More than one record can exist for a structure, and the calls need not agree. Activity calls are given as the source filed them. Unless noted, calls follow the shape of the dose curve; as a rule, active = well fitted curve in the direction sought with a large enough effect in the repeat runs; inconclusive = weak or mixed curves; inactive = no such curve, though single readings can be large; an effect the other way counts as inactive or inconclusive.

Assays:
[1] = target: Nuclear receptor subfamily 1 group I member 2 (Homo sapiens) (UniProt O75469); assay: Human pregnane X receptor (PXR) small molecule agonists, qHTS assay (AID 1346982); also: nearly all actives have a fitted effect of over 35% in size; also: potency is read from the fitted curve at half-maximal effect
Summary of the method: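 PXR-Luc HepG2 cells (CYP3A4 promoter-driven luciferase) were seeded in medium with 5% charcoal-stripped FBS, left 5 hr at 37 C, then exposed to compounds in DMSO for 24 hr. Luminescence was read after ONE-Glo addition.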

[2] = target: Nuclear receptor subfamily 1 group I member 2 (Rattus norvegicus) (UniProt Q9R1A7); assay: Rat pregnane X receptor (rPXR) activation by small molecules, qHTS assay (AID 1346983); conditions: rPXR luciferase reporter cells, One-Glo luminescence, 24 h; stronger effect = higher value; also: nearly all actives have a fitted effect of over 20% in size
Chain of Nuclear receptor subfamily 1 group I member 2 (Rattus norvegicus) (Q9R1A7 whole entry, looked up): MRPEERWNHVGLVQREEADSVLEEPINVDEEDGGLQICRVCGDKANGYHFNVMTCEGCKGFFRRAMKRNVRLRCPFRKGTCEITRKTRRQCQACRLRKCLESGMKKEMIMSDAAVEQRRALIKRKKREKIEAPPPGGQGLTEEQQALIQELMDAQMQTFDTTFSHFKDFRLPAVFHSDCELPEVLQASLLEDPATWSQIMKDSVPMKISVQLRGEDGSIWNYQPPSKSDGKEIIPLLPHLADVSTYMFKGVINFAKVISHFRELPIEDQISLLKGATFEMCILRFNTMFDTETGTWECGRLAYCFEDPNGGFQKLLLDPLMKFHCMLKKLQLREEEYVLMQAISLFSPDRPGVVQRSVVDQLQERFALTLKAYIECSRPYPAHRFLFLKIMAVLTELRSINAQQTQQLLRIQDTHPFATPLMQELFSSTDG
Summary of the method: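 Luminescent readout (One-Glo luciferase, 30 min room temperature) followed 24 hr compound treatment at 37 C of rPXR cells plated 2,000 per well and preincubated 5hr; qHTS format with compounds delivered in DMSO.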

[3] = target: Nuclear receptor subfamily 1 group I member 2 (Homo sapiens) (UniProt O75469); assay: CYP3A4 induction through human pregnane X receptor (PXR) by small molecules, qHTS assay (AID 1346984); also: nearly all actives have a fitted effect of over 40% in size
Summary of the method: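 DPX-2 cells (HepG2 co-transfected with PXR and CYP3A4 promoter-luciferase) treated with compounds 24 h at 37C; luciferin-IPA CYP3A4 substrate 3uM final added for 3 h, then One-Glo; luminescence read. qHTS format.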

[4] = target: Nuclear receptor subfamily 1 group I member 2 (Homo sapiens) (UniProt O75469); assay: Human pregnane X receptor (PXR) activation by small molecules, qHTS assay (AID 1346985); also: nearly all actives have a fitted effect of over 40% in size
Summary of the method: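 DPX-2 cells (HepG2 co-transfected with a PXR response element and a CYP3A4-promoter luciferase construct) were seeded at 2,000 per well, rested 5 hr at 37C, then exposed to DMSO-dissolved compounds for 24 hr. Activation was read as luciferase luminescence.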

[5] = target: Acetylcholinesterase (Homo sapiens) (UniProt P22303); assay: Acetylcholinesterase (AChE) small molecule antagonists: colormetric cell-based qHTS assay (AID 1347395; calls by dose curve; also: nearly all actives have a fitted effect of over 30% in size; also: potency is read from the fitted curve at half-maximal effect)
Chain of Acetylcholinesterase (Homo sapiens) (P22303 whole entry, looked up): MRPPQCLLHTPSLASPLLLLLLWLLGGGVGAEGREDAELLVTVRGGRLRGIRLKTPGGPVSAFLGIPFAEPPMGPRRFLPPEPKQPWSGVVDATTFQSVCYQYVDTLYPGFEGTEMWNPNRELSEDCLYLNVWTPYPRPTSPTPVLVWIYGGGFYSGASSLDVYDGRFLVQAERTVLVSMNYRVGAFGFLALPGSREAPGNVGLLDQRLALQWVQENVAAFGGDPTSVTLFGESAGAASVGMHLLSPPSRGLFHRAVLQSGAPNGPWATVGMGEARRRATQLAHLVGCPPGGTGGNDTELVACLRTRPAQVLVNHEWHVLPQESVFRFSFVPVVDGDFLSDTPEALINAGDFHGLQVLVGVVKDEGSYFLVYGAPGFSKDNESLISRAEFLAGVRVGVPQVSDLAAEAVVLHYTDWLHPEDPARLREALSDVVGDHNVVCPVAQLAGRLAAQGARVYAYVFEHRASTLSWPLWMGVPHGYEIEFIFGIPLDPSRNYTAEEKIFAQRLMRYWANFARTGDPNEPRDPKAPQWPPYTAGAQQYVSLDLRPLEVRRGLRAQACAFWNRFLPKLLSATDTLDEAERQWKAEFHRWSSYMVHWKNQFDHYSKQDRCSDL
Summary of the method: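 SH-SY5Y cells, plated overnight at 37 C, were exposed to compounds for 30 min at 37 C and 5% CO2. Acetylthiocholine plus DTNB was then added, and thiocholine from endogenous AChE was quantified colorimetrically after 90 min at 37 C.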

[6] = target: Acetylcholinesterase (Homo sapiens) (UniProt P22303); assay: Acetylcholinesterase (AChE) small molecule antagonists: enzyme-based qHTS assay (AID 1347397; calls by dose curve; also: nearly all actives have a fitted effect of over 55% in size; also: potency is read from the fitted curve at half-maximal effect); conditions: Potency: AChE enzyme activity inhibition
Summary of the method: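 rhAChE 50 mU/mL (dispensed) + cpd or DMSO, 30 min RT; add DTNB/acetylthiocholine cocktail, 10 min RT; colorimetric thiocholine readout. qHTS, 1536-well format.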

[7] = target: Acetylcholinesterase (Homo sapiens) (UniProt P22303); assay: Acetylcholinesterase (AChE) small molecule antagonists: fluorescence cell-based qHTS assay (AID 1347398; calls by dose curve; also: nearly all actives have a fitted effect of over 50% in size; also: potency is read from the fitted curve at half-maximal effect); conditions: Potency: AChE activity
Summary of the method: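 Read-out is Thiolite Green fluorescence at Ex/Em = 490/520 nm, formed by reaction with thiocholine released when cellular AChE in SH-SY5Y cells hydrolyzes acetylthiocholine. Compounds were preincubated 30 min at 37 C before substrate.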

[8] = target: Acetylcholinesterase (Homo sapiens) (UniProt P22303); assay: Acetylcholinesterase (AChE) small molecule antagonists: enzyme-based qHTS assay with human liver microsomes (AID 1347399; calls by dose curve; also: nearly all actives have a fitted effect of over 60% in size); conditions: Potency: qHTS inhibition
Summary of the method: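 Recombinant human AChE (50 mU/mL in the enzyme mix) and human liver microsomes (0.25 mg/mL final) were preincubated with compound and NADPH (0.25 mg/mL final) for 30 min at 37 C. Acetylthiocholine/DTNB was then added; thiocholine was read colorimetrically after 10 min at room temperature.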

[9] = target: Cytochrome P450 2D6 (Homo sapiens) (UniProt P10635); assay: Cytochrome P450 Family 2 Subfamily D Member 6 (CYP2D6) small molecule antagonists: luciferase reporter qHTS assay (AID 1671196); also: nearly all actives have a fitted effect of over 50% in size; also: potency is read from the fitted curve at half-maximal effect
Chain of Cytochrome P450 2D6 (Homo sapiens) (P10635 whole entry, looked up): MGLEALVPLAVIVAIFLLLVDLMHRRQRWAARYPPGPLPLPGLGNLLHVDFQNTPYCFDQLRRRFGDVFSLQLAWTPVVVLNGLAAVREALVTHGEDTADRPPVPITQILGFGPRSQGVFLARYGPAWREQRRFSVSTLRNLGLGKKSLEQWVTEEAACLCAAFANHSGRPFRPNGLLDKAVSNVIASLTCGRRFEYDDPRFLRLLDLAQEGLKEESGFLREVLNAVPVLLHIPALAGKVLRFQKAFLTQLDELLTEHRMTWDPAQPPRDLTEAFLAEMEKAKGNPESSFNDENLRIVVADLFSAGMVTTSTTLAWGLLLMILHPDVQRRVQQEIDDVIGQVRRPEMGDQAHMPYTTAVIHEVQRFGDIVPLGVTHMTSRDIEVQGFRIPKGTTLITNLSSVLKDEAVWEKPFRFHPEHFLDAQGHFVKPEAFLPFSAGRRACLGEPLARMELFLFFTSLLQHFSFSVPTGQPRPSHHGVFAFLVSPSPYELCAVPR
Summary of the method: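 CYP2D6 enzyme–substrate mix was held with compound for 10 min at room temperature, then NADPH regeneration solution was added and the reaction ran 1 h at room temperature. Luciferin product was detected by luminescence after 20 min with detection reagent.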

[10] = target: Cytochrome P450 2C9 (Homo sapiens) (UniProt P11712); assay: Cytochrome P450 Family 2 Subfamily C Member 9 (CYP2C9) small molecule antagonists: luciferase reporter qHTS assay (AID 1671198); also: nearly all actives have a fitted effect of over 50% in size; also: potency is read from the fitted curve at half-maximal effect
Chain of Cytochrome P450 2C9 (Homo sapiens) (P11712 whole entry, looked up): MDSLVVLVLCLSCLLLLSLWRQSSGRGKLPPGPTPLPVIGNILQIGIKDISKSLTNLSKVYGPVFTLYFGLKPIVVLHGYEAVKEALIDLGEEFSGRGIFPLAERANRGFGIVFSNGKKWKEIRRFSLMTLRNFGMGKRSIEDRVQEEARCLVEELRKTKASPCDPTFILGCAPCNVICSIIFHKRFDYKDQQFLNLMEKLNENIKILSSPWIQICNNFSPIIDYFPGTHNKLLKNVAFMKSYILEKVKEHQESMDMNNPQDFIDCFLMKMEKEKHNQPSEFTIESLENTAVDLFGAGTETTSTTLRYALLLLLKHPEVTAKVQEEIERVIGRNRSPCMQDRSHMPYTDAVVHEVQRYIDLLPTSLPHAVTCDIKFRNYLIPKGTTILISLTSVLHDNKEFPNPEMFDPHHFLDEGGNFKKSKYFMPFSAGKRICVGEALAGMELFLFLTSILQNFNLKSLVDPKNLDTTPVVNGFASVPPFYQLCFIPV
Summary of the method: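 Enzyme-substrate mix preincubated with compound 10 min at room temperature; reaction started with NADPH regeneration solution, 1 h 37C. Luminescent luciferin product read after 20 min detection reagent.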

[11] = target: Cytochrome P450 1A2 (Homo sapiens) (UniProt P05177); assay: Cytochrome P450 Family 1 Subfamily A Member 2 (CYP1A2) small molecule antagonists: luciferase reporter qHTS assay (AID 1671199); also: nearly all actives have a fitted effect of over 50% in size; also: potency is read from the fitted curve at half-maximal effect
Chain of Cytochrome P450 1A2 (Homo sapiens) (P05177 whole entry, looked up): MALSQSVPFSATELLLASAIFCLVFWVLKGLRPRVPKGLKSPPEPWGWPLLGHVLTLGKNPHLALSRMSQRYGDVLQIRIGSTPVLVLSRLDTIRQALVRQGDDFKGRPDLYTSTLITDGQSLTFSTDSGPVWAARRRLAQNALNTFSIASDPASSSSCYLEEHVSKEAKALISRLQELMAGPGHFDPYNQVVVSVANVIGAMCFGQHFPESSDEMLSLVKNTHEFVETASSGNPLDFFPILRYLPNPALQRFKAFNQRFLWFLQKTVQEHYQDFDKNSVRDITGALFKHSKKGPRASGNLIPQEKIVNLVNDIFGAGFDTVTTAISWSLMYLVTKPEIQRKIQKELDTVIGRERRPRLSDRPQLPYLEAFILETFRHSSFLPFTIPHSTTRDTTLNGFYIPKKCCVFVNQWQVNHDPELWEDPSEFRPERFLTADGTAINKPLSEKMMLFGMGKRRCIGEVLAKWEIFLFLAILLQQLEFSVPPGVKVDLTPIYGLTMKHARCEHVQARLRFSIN
Summary of the method: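 Human CYP1A2 activity measured with a P450-Glo proluciferin substrate; compounds in DMSO preincubated 10 min at room temperature with enzyme-substrate mix, then NADPH regeneration system added for 1 h. Luciferin detection reagent, 20 min, luminescence read.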

[12] = target: Voltage-gated inwardly rectifying potassium channel KCNH2 (Homo sapiens) (UniProt Q12809); assay: Human Ether-a-go-go-Related Gene (hERG) channel small molecule antagonists: fluorescence cell-based qHTS assay (AID 1671200)
Chain of Voltage-gated inwardly rectifying potassium channel KCNH2 (Homo sapiens) (Q12809 whole entry, looked up): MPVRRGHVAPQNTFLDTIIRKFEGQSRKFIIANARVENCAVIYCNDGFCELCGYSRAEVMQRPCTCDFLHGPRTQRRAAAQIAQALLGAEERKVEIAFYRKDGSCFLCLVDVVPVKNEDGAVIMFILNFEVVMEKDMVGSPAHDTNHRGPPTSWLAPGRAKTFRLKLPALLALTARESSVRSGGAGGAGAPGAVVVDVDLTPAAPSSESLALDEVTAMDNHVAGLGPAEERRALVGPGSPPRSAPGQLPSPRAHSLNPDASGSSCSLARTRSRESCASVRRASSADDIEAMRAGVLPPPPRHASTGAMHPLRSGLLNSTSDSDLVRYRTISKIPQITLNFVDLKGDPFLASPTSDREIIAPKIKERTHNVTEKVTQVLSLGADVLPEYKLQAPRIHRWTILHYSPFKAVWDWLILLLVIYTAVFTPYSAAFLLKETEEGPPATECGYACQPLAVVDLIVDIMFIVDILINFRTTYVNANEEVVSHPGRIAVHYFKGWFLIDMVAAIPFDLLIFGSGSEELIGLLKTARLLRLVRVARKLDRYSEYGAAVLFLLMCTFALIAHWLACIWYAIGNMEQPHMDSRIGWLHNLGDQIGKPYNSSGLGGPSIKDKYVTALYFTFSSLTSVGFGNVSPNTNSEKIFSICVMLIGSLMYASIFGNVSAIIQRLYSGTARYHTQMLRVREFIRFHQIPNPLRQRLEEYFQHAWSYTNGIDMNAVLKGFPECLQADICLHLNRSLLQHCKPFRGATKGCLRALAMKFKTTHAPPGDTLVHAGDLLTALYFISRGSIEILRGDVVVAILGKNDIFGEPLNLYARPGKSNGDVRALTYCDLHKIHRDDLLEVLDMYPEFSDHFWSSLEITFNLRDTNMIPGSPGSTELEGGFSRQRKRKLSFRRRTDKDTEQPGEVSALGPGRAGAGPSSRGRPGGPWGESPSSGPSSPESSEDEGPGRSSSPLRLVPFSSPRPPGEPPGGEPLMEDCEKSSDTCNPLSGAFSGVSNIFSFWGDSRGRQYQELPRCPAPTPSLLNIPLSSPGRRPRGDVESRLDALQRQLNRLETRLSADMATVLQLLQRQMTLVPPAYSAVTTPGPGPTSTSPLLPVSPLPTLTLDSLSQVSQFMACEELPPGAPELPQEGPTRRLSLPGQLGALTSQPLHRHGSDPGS
Summary of the method: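 U2OS cells expressing the channel were plated at 1000 cells/well, incubated overnight at 37 C, then loaded with FluxOR II thallium-sensitive dye for 1 h at room temperature in the dark, with a further 10 min at room temperature before stimulation.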

[13] = target: Cytochrome P450 2C19 (Homo sapiens) (UniProt P33261); assay: Cytochrome P450 Family 2 Subfamily C Member 19 (CYP2C19) small molecule antagonists: luciferase reporter qHTS assay (AID 1671197); also: nearly all actives have a fitted effect of over 65% in size; also: potency is read from the fitted curve at half-maximal effect
Chain of Cytochrome P450 2C19 (Homo sapiens) (P33261 whole entry, looked up): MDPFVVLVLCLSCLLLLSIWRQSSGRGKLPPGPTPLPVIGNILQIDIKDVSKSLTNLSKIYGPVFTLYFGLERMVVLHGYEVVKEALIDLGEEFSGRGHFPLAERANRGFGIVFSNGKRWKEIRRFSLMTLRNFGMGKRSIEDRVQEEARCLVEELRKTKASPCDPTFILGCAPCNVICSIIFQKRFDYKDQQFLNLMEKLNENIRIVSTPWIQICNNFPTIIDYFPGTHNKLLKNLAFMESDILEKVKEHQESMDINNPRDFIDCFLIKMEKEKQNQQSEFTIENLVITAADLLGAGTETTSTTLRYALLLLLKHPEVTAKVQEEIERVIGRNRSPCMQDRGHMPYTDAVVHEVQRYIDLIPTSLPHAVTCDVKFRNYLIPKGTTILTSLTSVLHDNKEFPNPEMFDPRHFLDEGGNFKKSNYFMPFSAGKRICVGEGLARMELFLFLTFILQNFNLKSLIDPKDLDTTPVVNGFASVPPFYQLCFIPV
Summary of the method: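 CYP2C19 P450-Glo, 1536-well qHTS. Cpd + enzyme/proluciferin substrate 10 min RT; + NADPH regen, 37C 1 h; stop with luciferin detection reagent, 20 min RT, luminescence (RLU). Pos ctrl ketoconazole.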

[14] = target: Cytochrome P450 3A4 (Homo sapiens) (UniProt P08684); assay: Cytochrome P450 Family 3 Subfamily A Member 4 (CYP3A4) small molecule antagonists: luciferase reporter qHTS assay (AID 1671201)
Chain of Cytochrome P450 3A4 (Homo sapiens) (P08684 whole entry, looked up): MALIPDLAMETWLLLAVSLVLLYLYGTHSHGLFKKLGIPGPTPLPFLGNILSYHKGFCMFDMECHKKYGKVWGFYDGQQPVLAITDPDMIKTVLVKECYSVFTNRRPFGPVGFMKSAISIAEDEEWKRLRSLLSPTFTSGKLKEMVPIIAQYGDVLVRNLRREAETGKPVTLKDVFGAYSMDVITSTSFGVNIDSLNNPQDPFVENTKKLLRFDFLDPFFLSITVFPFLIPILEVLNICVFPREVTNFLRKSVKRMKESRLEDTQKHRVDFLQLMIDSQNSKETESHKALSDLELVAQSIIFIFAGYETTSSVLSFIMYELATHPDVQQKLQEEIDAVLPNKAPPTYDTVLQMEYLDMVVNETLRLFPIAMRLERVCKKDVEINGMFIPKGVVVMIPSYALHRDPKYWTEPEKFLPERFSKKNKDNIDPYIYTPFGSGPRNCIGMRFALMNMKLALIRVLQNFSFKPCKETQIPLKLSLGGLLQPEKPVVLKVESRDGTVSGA
Summary of the method: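 P450-Glo CYP3A4 system with proluciferin substrate; compounds preincubated 10 min RT with enzyme-substrate mix, then NADPH regeneration added for 1 h RT. Detection reagent 20 min, luminescence read as relative luminescence units.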

SMILES | Potency [1] | max activation [2] | outcome [3] | Potency [4] | Potency [5] | Potency [6] | Potency [7] | Potency [8] | Potency [9] | Potency [10] | Potency [11] | Potency [12] | Potency [13] | Potency [14]
C1CCC(NC2CCCCC2)CC1 | inactive | -0.555% (inactive) | inactive | inactive | inactive | inactive | inactive | inactive | 1.47 µM (active) and 252 nM (active) and 246 nM (active) | inactive | inactive | inactive |  | 
O=c1nc(O)n(Cl)c(=O)n1Cl | inactive |  |  |  | inactive | inactive | inactive | inactive | inactive and 1.26 µM (active) | inactive | inactive | inactive | inactive | 
CCCCCCCCCCCCCC[P+](CCCCCC)(CCCCCC)CCCCCC | 2.74 µM (active) and 3.89 µM (active) and 3.43 µM (active) |  |  |  | 71.3 µM (active) and 80.3 µM (active) and inactive | 20.1 µM (active) and 25.4 µM (active) and inactive | 35.7 µM (active) and 71.6 µM (active) and inactive | inactive | 201 nM (active) and 101 nM (active) and 224 nM (active) | 25.3 µM (active) and 35.9 µM (active) and 5.63 µM (active) | 35.7 µM (active) and 63.8 µM (active) |  | 25.3 µM (active) and 35.9 µM (active) and 79.6 µM (active) | 
CN(C)[C@@H]1C(=O)C(C(N)=O)=C(O)[C@@]2(O)C(=O)C3=C(O)c4c(O)cccc4[C@@](C)(O)[C@H]3[C@H](O)[C@@H]12 | inactive | -4.55% (inactive) and -1.55% (inactive) | inactive | inactive |  |  |  |  | inactive | 61.8 µM (active) and 39.6 µM (active) | inactive | inactive | inactive | 
Nc1ccc(Cl)cc1 | inactive and 62.2 µM (active) |  |  |  | inactive | inactive | inactive | inactive | 20 µM (active) and 31.7 µM (active) and 60.8 µM (active) | 39.9 µM (active) and 32.3 µM (active) | 63.3 µM (active) and 39.9 µM (active) and 57.4 µM (active) |  | 39.9 µM (active) and 20.4 µM (active) | 
Nc1ccc(-c2ccc(N)c(Cl)c2)cc1Cl | 30.8 µM (active) and 9.69 µM (active) |  |  |  | inactive | inactive | inactive | inactive | inactive | 10.1 µM (active) and 11.8 µM (active) and 12.6 µM (active) | 1.79 µM (active) and 1.48 µM (active) and 1.42 µM (active) |  | 4.01 µM (active) and 3.73 µM (active) and 5.64 µM (active) | 
Cc1cc(Cl)ccc1OCC(=O)O | inactive |  |  |  | inactive | inactive | inactive | inactive | inactive |  | inactive |  | inactive and 39.9 µM (active) | inactive
CCCn1cc[n+](C)c1 | inactive |  |  |  | inactive | inactive | inactive | inactive | 80.4 µM (active) and inactive | inactive | inactive | inactive | inactive | 
CCCCn1cc[n+](C)c1C | inactive |  |  |  |  |  |  |  | inactive | inactive | inactive and 35.9 µM (active) |  | inactive | 
CCCC[N+]1(C)CCCC1 | inactive |  |  |  |  |  |  |  | inactive | inactive | inactive | inactive | inactive and 40.2 µM (active) | 
C[N+](C)(C)Cc1ccccc1 | inactive |  |  |  | inactive | inactive | inactive | inactive | 7.93 µM (active) and inactive and 20 µM (active) | 79.6 µM (active) and inactive | inactive | inactive | 31.6 µM (active) and inactive | 
CCCCCCCCCCCCn1cc[n+](C)c1 |  |  |  |  |  |  |  |  |  | 9.01 µM (active) and inactive and 64.3 µM (active) |  |  |  | 
CCC[N+]1(C)CCCC1 | inactive |  |  |  |  |  |  |  | inactive | inactive | inactive | inactive | inactive | 
CCCC[n+]1ccc(C)cc1 | inactive and 5.45 µM (active) |  |  |  |  |  |  |  | inactive and 449 nM (active) | inactive and 22.3 µM (active) | 36.1 µM (active) and 35.4 µM (active) and inactive |  | inactive | inactive
CC(Cl)(Cl)C(=O)O | inactive and 61.3 µM (active) |  |  |  | inactive | inactive | inactive | inactive | inactive | inactive and 63.3 µM (active) | inactive | inactive | inactive | 
